For 9 compounds, z-score and composite z-score results are on record in PubChem BioAssay.

Active and inactive are the calls of the source. Unless noted, the rule behind the calls is not given here.

The nature of test [1]: compound effects on lung adenocarcinoma cell viability – A549, calcein-AM fluorescence, 48 h, basal, profiling panel (AID 1162). Note: test concentration not given here. The settings on record: higher = more signal.
Test [2] is described as follows: compound effects on differentiated 3T3-L1 adipocyte viability – cell-based, 3T3-L1 adipocytes, calcein-AM fluorescence, 48 h, basal, profiling panel (AID 1163). Note: test concentration not given here. The settings on record: 3T3-L1 adipocytes viability, higher = more signal.
The nature of test [3]: compound effects on hepatocellular carcinoma cell viability – HepG2, calcein-AM fluorescence, 48 h, basal, profiling panel (AID 1164). Note: test concentration not given here. The settings on record: higher = more signal.
The nature of test [4]: compound effects on multiple myeloma cell viability – MM1S, calcein-AM fluorescence, 48 h, basal, profiling panel (AID 1165).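 Note: viability of MM1S multiple myeloma cells under basal unstimulated conditions; test concentration not given here.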 The settings on record: higher = more signal.
Test [5] can be described thus: calcein-AM signal in unstimulated myeloma cells – cell-based, calcein-AM fluorescence, 48 h, PK04 Diversity Set, profiling panel (AID 1166).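 Note: cells grown under basal conditions without added stimulus; test concentration not given here.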 The note with it: RPMI8226 myeloma viability, higher = more signal.
Test [6] is described as follows: JC-1 mitochondrial signal, unstimulated HepG2 cells – cell-based, JC-1 fluorescence, 24 h, 100 nL compound, profiling panel (AID 1167). Note: test concentration not given here. The settings on record: HepG2 mitochondrial potential, higher = more signal.
Test [7] can be described thus: JC-1 mitochondrial signal, unstimulated adipocytes – cell-based, JC-1 fluorescence, 3T3-L1 adipocytes, 24 h, 100 nL compound, profiling panel (AID 1168). Note: test concentration not given here. The settings on record: JC-1 mitochondrial fluorescence, higher = more signal, called active from +8 up or from −8 down.
A short description of test [8]: JC-1 mitochondrial signal, unstimulated myeloma cells – cell-based, JC-1 fluorescence, RPMI8226, 24 h, 100 nL compound, profiling panel (AID 1169). Note: test concentration not given here. The settings on record: JC-1 mitochondrial potential fluorescence, higher = more signal.
Test [9] is described as follows: JC-1 mitochondrial signal, unstimulated MM1S myeloma – cell-based, JC-1 fluorescence, 24 h, 100 nL compound, profiling panel (AID 1170). Note: test concentration not given here. The note with it: MM1S mitochondrial potential, higher = more signal.
Test [10] is described as follows: resazurin metabolic signal in A549 cells – cell-based, resazurin fluorescence, 24 h, PK04 Diversity Set, profiling panel (AID 1171). Note: test concentration not given here. The settings on record: A549 viability, higher = more signal, called active from +8 up or from −8 down. A general note: Resazurin is reduced to fluorescent resorufin, in cell work by metabolically active cells.
The nature of test [11]: resazurin metabolic signal in HepG2 cells – cell-based, resazurin fluorescence, 24 h, PK04 Diversity Set, profiling panel (AID 1172). Note: test concentration not given here. The note with it: HepG2 viability, higher = more signal.
Test [12] in a line: budding yeast growth changes without added modifier – OD600, strain BY4716, 24 h, basal condition, primary screen (AID 1173). The note with it: S. cerevisiae BY4716 growth, OD600, 24 h; higher = more signal, called active from +8 up or from −8 down.
Test [13] can be described thus: viability profiling in MM1S myeloma cells – cell-based, resazurin fluorescence, basal, 24 h, PK04 Diversity Set, profiling panel (AID 1174). Note: test concentration not given here. The settings on record: higher = more signal, called active from +8 up or from −8 down.
Test [14] addresses Dihydroorotate dehydrogenase (quinone), mitochondrial (Plasmodium falciparum (isolate 3D7)) (UniProt Q08210). Briefly: inhibition of P. falciparum DHODH – biochemical, C-terminal His tag, absorbance 600 nm, primary screen (AID 1175).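 Note: recombinant parasite enzyme with a five histidine tag at its C terminus; test concentration not given here.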 The note with it: PfDHODH enzyme, DCIP absorbance 600 nm; higher = more signal, called active from +8 up or from −8 down.
The nature of test [15]: inhibition of PAO1 biofilm formation – strain PAO1, LB-PBS medium, absorbance 600 nm, primary screen (AID 1176). Note: test concentration not given here. The settings on record: P. aeruginosa PAO1 growth/biofilm, A600, 12 h; higher = more signal.
Test [16] can be described thus: growth modulation of vineyard yeast isolate – strain RM11-1a, OD600, basal, 24 h, primary screen (AID 1177).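 Note: cultures grown under basal conditions with no added stressor; test concentration not given here.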 The note with it: S. cerevisiae RM11-1a growth, OD600, 24 h; higher = more signal, called active from +8 up or from −8 down.
The nature of test [17]: growth of efflux-deficient E. coli DRC39 – strain DRC39, OD650, 24 h, E. coli filamentation inducers, primary screen (AID 1178).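 Note: growth measured as culture turbidity by optical density at 650 nm; test concentration not given here.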 The note with it: E. coli DRC39 acrAB, higher = more signal, called active from +8 up or from −8 down.
The nature of test [18]: growth of efflux-deficient E. coli DRC39 – strain DRC39, OD650, 48 h, E. coli filamentation inducers, primary screen (AID 1179).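 Note: screen aims at cell division blockers that make cells filament.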 The settings on record: E. coli DRC39 delta-acrAB growth, higher = more signal, called active from +8 up or from −8 down.
A short description of test [19]: viability profiling in RPMI8226 myeloma cells – cell-based, resazurin fluorescence, basal, 24 h, PK04 Diversity Set, profiling panel (AID 1180).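 Note: RPMI8826 multiple myeloma cell line at 5000 cells per well; test concentration not given here.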 The settings on record: higher = more signal.
For test [20], the target named is E3 ubiquitin-protein ligase XIAP (Homo sapiens) (UniProt P98170). In words: small molecules binding XIAP protein – biophysical, small-molecule microarray, fluorescence 635 nm, primary screen (AID 1181).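 Note: score merges 667 nm emission and signal to noise over triplicate slides.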 The note with it: higher = more signal.
Sequence of E3 ubiquitin-protein ligase XIAP (Homo sapiens) (P98170 whole entry, looked up): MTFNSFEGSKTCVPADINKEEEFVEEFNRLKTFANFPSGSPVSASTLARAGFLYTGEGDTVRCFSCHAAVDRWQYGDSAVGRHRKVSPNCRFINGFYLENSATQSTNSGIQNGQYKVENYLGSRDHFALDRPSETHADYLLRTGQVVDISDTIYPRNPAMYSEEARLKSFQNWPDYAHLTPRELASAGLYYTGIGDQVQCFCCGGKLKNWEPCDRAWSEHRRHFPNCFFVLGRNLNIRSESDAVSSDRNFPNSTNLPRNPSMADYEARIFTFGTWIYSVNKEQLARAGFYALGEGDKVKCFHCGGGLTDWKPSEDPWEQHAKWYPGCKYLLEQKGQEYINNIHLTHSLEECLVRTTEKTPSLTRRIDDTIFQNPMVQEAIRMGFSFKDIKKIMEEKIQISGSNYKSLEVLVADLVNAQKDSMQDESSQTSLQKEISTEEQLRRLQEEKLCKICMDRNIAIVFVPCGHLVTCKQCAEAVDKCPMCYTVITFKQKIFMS

Sequence of Dihydroorotate dehydrogenase (quinone), mitochondrial (Plasmodium falciparum (isolate 3D7)) (Q08210 whole entry, looked up): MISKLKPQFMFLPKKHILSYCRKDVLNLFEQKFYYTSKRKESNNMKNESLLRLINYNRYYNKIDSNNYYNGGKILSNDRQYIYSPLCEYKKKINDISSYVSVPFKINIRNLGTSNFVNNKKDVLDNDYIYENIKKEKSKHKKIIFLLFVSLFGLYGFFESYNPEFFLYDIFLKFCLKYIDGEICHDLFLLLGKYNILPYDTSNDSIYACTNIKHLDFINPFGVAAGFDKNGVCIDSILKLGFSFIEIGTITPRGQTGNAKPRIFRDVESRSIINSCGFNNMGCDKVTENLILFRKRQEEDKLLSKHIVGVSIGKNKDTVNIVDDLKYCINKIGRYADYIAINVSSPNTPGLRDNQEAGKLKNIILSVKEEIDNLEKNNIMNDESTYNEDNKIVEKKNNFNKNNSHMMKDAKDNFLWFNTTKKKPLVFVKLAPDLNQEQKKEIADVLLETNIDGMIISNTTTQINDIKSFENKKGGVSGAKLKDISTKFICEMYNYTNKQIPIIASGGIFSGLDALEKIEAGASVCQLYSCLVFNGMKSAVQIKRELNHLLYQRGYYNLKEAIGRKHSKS

Turning to `NC(=O)NCC#Cc1ccc2c(c1)[C@]1(C(=O)N2)[C@H](C(N)=O)[C@H]2C(=O)O[C@H](c3ccccc3)[C@H](c3ccccc3)N2[C@@H]1c1ccc(O)cc1`, the z-score is -0.851 in test [1]; -0.842 in test [2]; -0.848 in test [3]; 0.201 in test [4]; 0.375 in test [5]; -1.73 in test [6]. Besides, the z-score in [7] is -0.344 (inactive); in [8], -0.758; in [9] it was -0.094; in test [10], 0.808 (inactive); in test [11], 0.584; in test [12], -0.911 (inactive). Moreover, the z-score in [13] was 0.204 (inactive); in test [15] it was -0.212 (inactive); in [16], -0.732 (inactive); in test [17], 0.0883 (inactive); in test [18] it was -0.612 (inactive); in test [19], -0.0275. Besides, the composite z-score is -0.405 (inactive) in test [14] and 0.156 in test [20].

`O=C1C[C@@](C(=O)NC2CC2)(c2ccc([N+](=O)[O-])cc2)[C@@H](c2ccc(CO)cc2I)N1C1CCCCC1`: the z-score in test [1] was 0.147; in test [2], -0.536; in [3], 0.522; in [4] it was -1.77; in test [5] it was -1.17; in test [6] it was 0.575. For the same compound, the z-score in test [7] was -0.604 (inactive); in test [8], -0.36; in [9], -0.993; in test [10], 0.0067 (inactive); in [11] it was 0.0684; in [12], -0.466 (inactive). In addition, the z-score in [13] was -0.191 (inactive); in [15], 0.512 (inactive); in [16], -0.0222 (inactive); in [17], 0.149 (inactive); in test [18] it was -0.528 (inactive); in [19] it was -0.538. Further, the values for the composite z-score in test [14] and in test [20] were -0.716 (inactive) and 0.123, respectively.

Turning to `C=C(CCCC)C(=O)CC[C@@H](OC(=O)c1ccccc1-c1ccccc1C(=O)O)c1ccc(OCCO)cc1`, the z-score was -0.465 in test [1]; 1.22 in test [2]; 0.515 in test [3]; -3.37 in test [4]; -3.04 in test [5]; -1.4 in test [6]. The z-score in test [7] is -1.03 (inactive); in test [8] it was -0.659; in test [9], -0.137; in test [10], 0.128 (inactive); in test [11] it was -0.268; in [12], -1.78 (inactive). The z-score was -0.276 (inactive) in test [13]; 0.956 (inactive) in [15]; -0.585 (inactive) in [16]; -0.0062 (inactive) in test [17]; -0.297 (inactive) in test [18]; 0.692 in test [19]. Also, the results for the composite z-score in test [14] and in [20] were -1.25 (inactive) and -0.182, respectively.

Regarding `COc1ccc(CCNC(=O)[C@@]2(Sc3ccc(C)cc3)CC(=O)N(C(C)C)[C@@H]2c2ccc(CO)cc2I)cc1`, the z-score is 1.68 in [1]; 0.345 in [2]; 0.0217 in [3]; -3.07 in test [4]; -2.32 in test [5]; 0.529 in test [6]. Also, the z-score was -0.139 (inactive) in [7]; -0.686 in test [8]; -0.942 in test [9]; -0.192 (inactive) in test [10]; 0.104 in test [11]; -1.77 (inactive) in [12]. Besides, the z-score in test [13] was -1.63 (inactive); in test [15] it was 0.196 (inactive); in [16] it was -0.894 (inactive); in test [17], -0.246 (inactive); in test [18], -0.126 (inactive); in test [19], -2.47. Besides, the composite z-score was 0.0834 (inactive) in test [14] and 0.0374 in [20].

Regarding `COC(=O)[C@]1(CCC(=O)OC(C)(C)C)N=C(c2ccc(OCCCO)cc2)O[C@@H]1c1ccccc1CN=[N+]=[N-]`, the z-score was -2.13 in test [1]; -0.354 in [2]; -3.03 in test [3]; -3.55 in [4]; -3.95 in test [5]; -1.93 in test [6]. The z-score was -0.718 (inactive) in test [7]; -1.16 in [8]; -2.7 in [9]; -2.22 (inactive) in [10]; -1.72 in test [11]; 1.01 (inactive) in [12]. The z-score in test [13] is -5.09 (inactive); in test [15] it was 1.53 (inactive); in [16], 1.84 (inactive); in test [17], 0.637 (inactive); in test [18], -0.721 (inactive); in test [19], -4.68. For the same compound, the composite z-score in test [14] was 0.965 (inactive); in [20] it was -0.0773.

For `[N-]=[N+]=Nc1ccccc1[C@@H]1OC(c2ccc(OCCCO)cc2)=N[C@]1(Cc1ccccc1)C(=O)N1CCOCC1`, the z-score was -0.539 in [1]; -1.63 in test [2]; -0.404 in test [3]; -3 in test [4]; -4.17 in [5]; 0.593 in test [6]. The z-score in [7] was 2.15 (inactive); in test [8], -1.21; in test [9], -1.09; in [10], -1.56 (inactive); in [11], -0.601; in test [12], -0.294 (inactive). Further, the z-score in [13] was -1.6 (inactive); in test [15] it was -0.0279 (inactive); in [16], 0.857 (inactive); in test [17], 0.266 (inactive); in test [18], -0.412 (inactive); in [19], -1.58. The composite z-score was 0.291 (inactive) in test [14] and -0.0062 in test [20].

For `COCCOC(=O)N1C(=O)[C@@]2(c3cc(C#CCC(C(=O)OC)C(=O)OC)ccc31)[C@H](c1ccccc1OCCO)N1[C@H](c3ccccc3)[C@H](c3ccccc3)OC(=O)[C@H]1[C@@H]2C(=O)N1CCN(c2ncccn2)CC1`, the z-score in test [1] was -0.0169; in test [2] it was 1.16; in [3] it was 0.469; in test [4], -1.59; in [5] it was -2.45; in test [6], 0.8. The z-score in test [7] is 2.27 (inactive); in test [8], -0.78; in test [9], -0.522; in test [10], 0.934 (inactive); in [11], 0.326; in test [12] it was 2.4 (inactive). The z-score is 1.04 (inactive) in test [13]; 3.18 (inactive) in test [15]; 3.19 (inactive) in test [16]; 0.862 (inactive) in test [17]; 0.519 (inactive) in test [18]; -0.83 in test [19]. Further, the composite z-score was -0.388 (inactive) in [14] and -0.0095 in test [20].

`COCCOC(=O)N1C(=O)[C@@]2(c3cc(C#CC4(O)CCCCCC4)ccc31)[C@H](c1ccccc1OCCO)N1[C@H](c3ccccc3)[C@H](c3ccccc3)OC(=O)[C@H]1[C@@H]2C(=O)N1CCN(c2ncccn2)CC1`: the z-score in test [1] is -0.244; in test [2] it was -0.464; in test [3] it was 1.4; in test [4], -0.404; in [5], -1.14; in test [6], 0.673. The z-score in [7] is 1.86 (inactive); in [8] it was -0.965; in test [9], -1.05; in [10], -0.461 (inactive); in [11], -0.645; in test [12] it was 1.61 (inactive). For the same compound, the z-score was -0.349 (inactive) in test [13]; 2.03 (inactive) in test [15]; 2.39 (inactive) in test [16]; 0.0296 (inactive) in [17]; 0.946 (inactive) in test [18]; -0.874 in test [19]. Also, the composite z-score in test [14] is 0.122 (inactive); in test [20], 0.0774.

With `C=C[C@H](OC)[C@@H](OC(=O)Nc1ccc(OC)cc1)c1ccc(O)c(F)c1`, the z-score in test [1] is -0.766; in test [2], -0.501; in test [3], -0.322; in test [4] it was -2.06; in test [5], -2.88; in test [6] it was -2.39. For the same compound, the z-score was 0.313 (inactive) in test [7]; -0.538 in test [8]; -0.933 in test [9]; -0.596 (inactive) in test [10]; -0.709 in test [11]; -3.76 (inactive) in test [12]. Also, the z-score in test [13] was -1.78 (inactive); in [15] it was 1.05 (inactive); in [16], 0.974 (inactive); in [17], 1.41 (inactive); in [18], 0.98 (inactive); in test [19], 1.69. Moreover, the figures for the composite z-score in test [14] and in [20] were -1.89 (inactive) and 0.0623, respectively.
